Records with an inconclusive call do not appear. The source made the active and inactive calls. Calls come from the whole dose curve; as a rule, active = well fitted inhibition curve with a large enough effect; inconclusive = small, poorly fitted or top-dose-only effect; inactive = flat fitted curve, though single readings scatter.
Each compound was assayed against Calcium and integrin-binding protein 1 (Homo sapiens) (UniProt Q99828) (assay: Primary qHTS for Identification of Calcium Integrin Binding Protein 1 (CIB1) Competitor (AID 1508620;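 note: GST tagged CIB1 binding a fluorescein labelled alphaIIb integrin peptide tracer; top concentration of the series differs between compounds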)). Conditions: CIB1-GST / FITC-alphaIIb peptide fluorescence polarization; series mostly up to 114 µM; activity change, negative = inhibition: at the top concentration.
Sequence of Calcium and integrin-binding protein 1 (Homo sapiens) (Q99828 whole entry, looked up): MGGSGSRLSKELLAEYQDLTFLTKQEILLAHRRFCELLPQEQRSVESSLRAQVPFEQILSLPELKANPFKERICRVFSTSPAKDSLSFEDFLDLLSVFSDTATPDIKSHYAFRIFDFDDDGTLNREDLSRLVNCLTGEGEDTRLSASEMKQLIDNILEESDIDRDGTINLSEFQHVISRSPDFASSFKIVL
In short: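 CIB1-GST (1 uM final) and compound incubated 15 min at room temperature before adding FITC-alphaIIb peptide tracer (100 nM final). Competition for binding read by fluorescence polarization (ex 480, em 540) after another 15 min at room temperature.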
With `Cc1cccc(NS(=O)(=O)c2ccc3c(c2)CCC(=O)N3)c1` the “activity change, negative = inhibition” value was -1.52% (inactive).
For `CC(=O)Nc1sc2c(c1-c1cccc(N(C)C)c1)CCNC2`, the “activity change, negative = inhibition” value was 2.47% (inactive).
In the case of `COC(=O)c1cc2c(s1)c1cnn(Cc3ccccc3F)c(=O)c1n2C`, the “activity change, negative = inhibition” value is reported as 4.03% [at 57.7 µM] (inactive).
In the case of `CCN(CC)c1cc2c(cc1S(=O)(=O)Nc1ccc(C)c(C)c1)CCC(=O)N2`, the “activity change, negative = inhibition” value is reported as 4.9% (inactive).
In the case of `O=C(CN1C(=O)CC(c2ccco2)Sc2ccccc21)Nc1ccccc1F` (stereo not given), the “activity change, negative = inhibition” value is reported as -4.31% (inactive).
In the case of `COc1ccc2ncnc(NCC3CCCO3)c2c1-c1ccc2c(c1)OCO2` (stereo not given), the “activity change, negative = inhibition” value is reported as -3.78% (inactive).
`COc1ccccc1-c1nnc2n1N=C(c1c(OC)cccc1OC)CS2` was tested, and the “activity change, negative = inhibition” value was 6.7% (inactive).
With `CCCc1nnc(-c2cnn(C)c2N)n1CCCn1ccnc1` the “activity change, negative = inhibition” value was 1.17% (inactive).
`Cc1cc(C)cc(Cn2ncc3c4sc(C)cc4n(C)c3c2=O)c1` was tested, and the “activity change, negative = inhibition” value was 11.8% (inactive).
With `Clc1ccc(CSc2nc3ncc(Br)cc3[nH]2)cc1` the “activity change, negative = inhibition” value was 1.11% (inactive).
In the case of `COC(=O)c1ccccc1NC(=O)c1ccccc1OC(F)F`, the “activity change, negative = inhibition” value is reported as -0.0702% (inactive).
With `Cc1sc(NC(=O)Cc2ccc3c(c2)OCO3)nc1-c1ccc2c(c1)CCN2C` the “activity change, negative = inhibition” value was 10.4% (inactive).
With `CC(=O)Nc1cccc([S+](=O)([O-])N2CCCN([S+](=O)([O-])c3cccc(NC(C)=O)c3)CC2)c1` the “activity change, negative = inhibition” value was -4.48% (inactive).
With `NC(=O)C1CCN(c2nc(-c3ccc(OC(F)(F)F)cc3)cs2)CC1` the “activity change, negative = inhibition” value was 2.75% (inactive).
`O=C(O)c1ccc(S(=O)(=O)N[C@H](Cc2ccc([N+](=O)[O-])cc2)C(=O)O)cc1` was tested, and the “activity change, negative = inhibition” value was 0.618% (inactive).
`COc1cc(O)c(C(CC(=O)N2CCC[C@@H](C)C2)c2ccc3c(c2)OCO3)c(OC)c1` (stereo not given in full) was tested, and the “activity change, negative = inhibition” value was 1.86% [at 228 µM] (inactive).
`Cc1ccc(OCCn2c(CCNC(=O)c3ccccc3C(F)(F)F)nc3ccccc32)cc1` was tested, and the “activity change, negative = inhibition” value was 0.445% (inactive).
With `Oc1ccc(CNc2cccnc2)c2cccnc12` the “activity change, negative = inhibition” value was 4.29% (inactive).
With `COc1cc(OC)cc(-c2nnc3n2N=C(c2ccccc2OC)CS3)c1` the “activity change, negative = inhibition” value was -0.382% (inactive).
`COc1ccc(-c2nnc3n2N=C(c2ccccc2OC)CS3)cc1` was tested, and the “activity change, negative = inhibition” value was -2.62% (inactive).
For `Cc1cc(N[S+](=O)([O-])c2ccc(NC(=O)Cc3ccc4c(c3)OCCO4)cc2)no1`, the “activity change, negative = inhibition” value was -13.6% (inactive).
With `CCn1cnc2c(Nc3ccc(CCC(=O)N=C(N)N)cc3)nc(C#N)nc21` the “activity change, negative = inhibition” value was -6.44% (inactive).
`C(=C\c1cccs1)/c1cccnc1` was tested, and the “activity change, negative = inhibition” value was 3.07% (inactive).
`CCOC(=O)c1c(/C=N/Nc2ccccc2)c2sc(C)cc2n1C` was tested, and the “activity change, negative = inhibition” value was -2.79% (inactive).
`Cn1nnnc1Sc1ncnc2scc(-c3ccccc3C#N)c12` was tested, and the “activity change, negative = inhibition” value was 0.531% (inactive).
`Cc1nc(CCNc2ncnc3ccc(-c4ccc5c(c4)OCO5)cc23)cs1` was tested, and the “activity change, negative = inhibition” value was 3.7% (inactive).
With `O=C(Cn1cc(CNC(=O)c2ccccc2)nn1)Nc1cc(C(F)(F)F)ccc1Cl` the “activity change, negative = inhibition” value was 0.989% (inactive).
For `CC(C)c1ccccc1-c1nc2c(c(NCc3ccc(-c4cccnc4)cc3)n1)CNC2`, the “activity change, negative = inhibition” value was -1.1% (inactive).
In the case of `COc1cc(O)c(C(CC(=O)N2CCCC(C#N)C2)c2ccc3c(c2)OCO3)c(OC)c1` (stereo not given), the “activity change, negative = inhibition” value is reported as -2.78% [at 228 µM] (inactive).
In the case of `CC(C)(C)OC(=O)N1CCN(c2ccc(NCc3cnc(-c4ccc(C#N)cc4)o3)cc2)CC1`, the “activity change, negative = inhibition” value is reported as -0.444% (inactive).
In the case of `Oc1cccc2cc(CNc3ccccc3F)cnc12`, the “activity change, negative = inhibition” value is reported as -11.9% (inactive).
In the case of `Cc1ccc(S(=O)(=O)Nc2ccc(C(=O)Nc3nc(-c4ccccc4)cs3)c(Cl)c2)cc1`, the “activity change, negative = inhibition” value is reported as 6.92% (inactive).
In the case of `N#Cc1nc(-c2cccc3ccccc23)oc1N`, the “activity change, negative = inhibition” value is reported as 3.27% (inactive).
`Cc1c(P(=S)(c2ccccc2)c2ccccc2)c2ccccc2n1C/C=C/c1ccccc1` was tested, and the “activity change, negative = inhibition” value was 2.69% (inactive).
In the case of `Cc1cccc(-n2cnc3cc(C(=O)NC(C)(C)C)ccc32)c1`, the “activity change, negative = inhibition” value is reported as 4.18% (inactive).
`CCN(Cc1sccc1C)c1ncnc2ccc(-c3ccc4c(c3)OCO4)cc12` was tested, and the “activity change, negative = inhibition” value was 14.2% (inactive).
`Cc1cc(NS(=O)(=O)c2ccc(NC(=O)Cc3ccc(C)c(F)c3)cc2)no1` was tested, and the “activity change, negative = inhibition” value was -8.3% (inactive).
For `O=[S+]([O-])(Nc1ccc(N2CCNCC2)cc1)c1ccc(NCc2ccc(Cl)cc2O)cc1`, the “activity change, negative = inhibition” value was -4.33% (inactive).
`CC(C)(C)NS(=O)(=O)c1cccc(-c2nnc(SCc3ccc(C(=O)O)cc3)n2-c2ccccc2)c1` was tested, and the “activity change, negative = inhibition” value was -5.34% (inactive).
For `O=C1CCCC2=C1C1(CCCC1)N=C(Nc1nc3cc(Cl)ccc3o1)N2`, the “activity change, negative = inhibition” value was -11% (inactive).

Reference: PubChem BioAssay (NCATS)
% is set by controls: 0 for no effect and ±100 for the full control effect.
